This is an account of results in the supplement of paper PMC12632987.

T1: TRAF2, Q12933
T1 chain: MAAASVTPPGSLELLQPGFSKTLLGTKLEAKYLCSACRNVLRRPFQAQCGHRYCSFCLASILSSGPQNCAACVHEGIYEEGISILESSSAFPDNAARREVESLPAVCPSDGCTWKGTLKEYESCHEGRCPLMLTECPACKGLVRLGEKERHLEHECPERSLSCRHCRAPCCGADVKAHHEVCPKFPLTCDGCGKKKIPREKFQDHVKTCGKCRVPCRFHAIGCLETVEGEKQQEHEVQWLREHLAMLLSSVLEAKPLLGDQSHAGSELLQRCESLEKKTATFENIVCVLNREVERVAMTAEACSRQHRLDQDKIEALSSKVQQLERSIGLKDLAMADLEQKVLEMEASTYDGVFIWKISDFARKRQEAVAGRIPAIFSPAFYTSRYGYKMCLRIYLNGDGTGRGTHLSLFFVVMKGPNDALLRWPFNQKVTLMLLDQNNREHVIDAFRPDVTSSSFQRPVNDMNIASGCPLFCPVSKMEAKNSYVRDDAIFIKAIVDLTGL

B1: traf2_out_11_155_669 (protein)
chain: EEKQKLNNELVNELTKVSDELKEKVIKILKEAAEKHPEHKEEIEKVIESSKTLSGTSFARKAAQLFKELGLEEEAKKVEELLEEAQKKMNEIYKKYEKKL
B2: traf2_out_17_178_1674 (protein)
chain: DKAAKRAEISALTDELIDLTEDTGTKLLALAEAEGTLTPEELALLRAALRSSSANTLLAVAEKLAPKLKTKAEAEALLKDFKEKKKELSKKIAEAYKEYE
B3: traf2_out_14_149_1231 (protein)
chain: SEEAKLLAAAAELTEKIAKTLEEVLKLLKEGKLEEAKKLLKESIEELEKESKKKGVTPSQLFQLEDLLELLEKDPEAAKKFAEEALARAKENADTLKEMA
B4: traf2_out_11_169_779 (protein)
chain: EEAEKNRKINDFALELNDKAKEKLKEEALKLAKEAGLDEEEIKKIFEENKNKSLSAVAAALIKYFESKGKEEEAAKVLEKYEELKDEINKKSSEFIKSLE
B5: traf2_out_1_158_912 (protein)
chain: DTKKKLMLSSVELVVKDAVESARENGDEETAKAIEELGEKIIELVKKLAIEEGKSVEEVIEEIDKLAAEFKAKADPETAAAIERLTRRVKSALRQVEKLM
B6: traf2_out_18_5_1953 (protein)
chain: SREEELKEALKSAERILSKKPEIEAEAKKLGVEELYKKAVEDFTRALENGEDLAKISTKHAEELAKKIGDPEKAEDLTYEIRRYVSAEYAKEVLEEMLKA
B7: traf2_out_20_8_2269 (protein)
chain: MSMEEKLARAADLILDAKDLVRAVIREVLADERAPAIAAEAAAAISVSVSADDTDADILLRIRERATEALTRLAERTGDPRLEEARARVAAALDAAAAAA
B8: traf2_out_6_156_2453 (protein)
chain: AAEAILERTEKEIEEGIKALAAAPEERKIAEINRIAGAFYRGLQALRAAGASLEELRAAAERLLETAEKKAKEAGLDERTRNLLLASLRAVADVALAAAA
B9: traf2_out_17_162_1558 (protein)
chain: SEIEKRWEKLKEELKELEKRVEALEKRLERLAELTPEEIRDLLVEASEVKRRALELAEEAEKLKEKIGEEEAQKLIDEANEIAERAQRIANTLYKALEKK
B10: traf2_out_18_167_1847 (protein)
chain: EEEIRKRREELSDRLVELSEVKRAARLALQALETDPSKVPAALAALREKAASIPELQPLVDAAEAALAAGDREGLRATLEKLIEKAQKLMNEVLKEYEAL
B11: traf2_out_6_156_2450 (protein)
chain: MIEEIFEKAVKEIEELIKKLAAAPESKKIAYINKIAGTFYKALQELRESGASLEEIEEFVERLLKKAEELANEAGLDEDTKNLLLSTLSAVGEVAIANAK
B12: traf2_out_17_162_1507 (protein)
chain: SPLEELRRRIEEELEELRRELERLEKKMENLKSMSKEELSDLLVEASEAKARALRLAELVREHREELGEEEAERLIREAEEIAERLQRIANEAYKELLKK
B13: traf2_out_3_89_2301 (protein)
chain: AAAEAAKIEAARARAERYARGFRKSARFVAKQMIADGMSLDTLRGVLEAARNALVEVFREELKEQGLSEETIEELVKELTEELEKIVEEILEEAEKKRAE
B14: traf2_out_13_95_1141 (protein)
chain: SAEVAAKINAIADRLLAEKDAILDELEAQLKAAGLLTPELRAALEAAKRSSISTAIHRLRELAERYPEARAALEAAIARLEALRREAGREVAEILKEEKE
B15: traf2_out_20_3_2084 (protein)
chain: KELEEEYKKHLEKAEKLLKEAAKLADPETAKKLEELIKRLKKSEELPYSDRLVVLSEVRREVLLLAQEAKAAGNEELAKILEEAAEEINRAMNLLMKMIE
B16: traf2_out_3_77_2274 (protein)
chain: SMKKEEIREKLDEATTLAIASLAVNAINNPEKAEEFREMARIVHRARAIAKEKGKEEELLPLIEEAKEAADKLNEGDESALEKLKEIVKKIGELAEKWEK
B17: traf2_out_17_60_1763 (protein)
chain: GPEEEKEELKREARRAIEEARRLVEEVRAKLAAGTLTASEAMDWLVELTEKRRELERLLEEAEKKGEEMEELKRELERAIEEVRRTMNEVGKHLLELLEA
B18: traf2_out_20_3_2204 (protein)
chain: SELEEELEKRLDAAEKLLKEAQKLADPETAKTLDALIARLKASRELSYDDRLVTLSAIRAEVLALAQAAKAAGNAELAAVLEAAADELQKAMNLVYKIIE
B19: traf2_out_17_162_1540 (protein)
chain: SETEEELRRLREELEELEEELRRLEEISKNLETLSKEELTDLLVEASELRRRALELAERLRRLEEETGSEEARRLRERAEEIAERLQRIANEIYKELEKK

Whole data set: some 1,800 sequences, median “median log2 fold change of GCK-ALFA target abundance (FLAG IP / Myc IP barcode read proportion)” near 0.14, cut for the lowest 2% near -0.84. The full list was thinned out, with the lowest values kept by preference.

In the experiment the target is T1, TRAF2, Q12933. The experiment in a line: median log2 fold change of GCK-ALFA target abundance (FLAG IP / Myc IP barcode read proportion) (log2 ratio); each designed protein is fused to an ALFA-tag nanobody in HEK293 cells to bring the named protein to FLAG-tagged glucokinase (GCK); Myc marks an untargeted standard; higher = target protein stabilised (more abundant). Particulars: target protein: 3xFLAG-MCP-GCK-ALFA reporter; HEK293 landing pad (RPLP). The procedure: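 LABEL-seq trans screen in HEK293 landing-pad cells. Each de novo designed 100-aa effector handle, binding the indicated effector (E3 ligase, DUB or autophagy protein), is fused to a constant NbALFA target handle and induced with 2 ug/mL doxycycline. A FLAG-MCP-GCK-ALFA target and a Myc-MCP standard reporter were transfected, and after 48 h circRNA barcodes were recovered by anti-FLAG and anti-Myc IP and sequenced. The value is the median across barcodes (at least 3 per design) of log2(FLAG/Myc read-proportion ratio), with the two transfection replicates pooled. Negative values mean degradation and positive values mean stabilisation of the target.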
In the case of B1, the “median log2 fold change” value was determined as 0.305.
With B2, the “median log2 fold change” value is 0.0887.
For the molecule B3, the “median log2 fold change” value was 0.24.
In the case of B4, the “median log2 fold change” value is 0.368.
Then B5, with 0.0872.
For the molecule B6, the “median log2 fold change” value is -0.0294.
The same measure for B7: 0.0236.
Turning to B8, the “median log2 fold change” value was -0.00113.
Regarding B9, the “median log2 fold change” value was 0.297.
Then B10, with 0.224; and B11, with 0.00905; and B12, with 0.373.
Then B13, with -0.974; and B14, with -0.98.
As for B15, the “median log2 fold change” value was 0.118.
B16: the “median log2 fold change” value was determined as 0.354.
Regarding B17, the “median log2 fold change” value is -0.0301.
Turning to B18, the “median log2 fold change” value was -0.756.
Then B19, with 0.402.
